Data on 5 compounds can be found in PubChem BioAssay AID1987 (The Scripps Research Institute Molecular Screening Center, 2009).

The whole screen tested about 320,000 compounds, of which about 560 (0.17%) were called active. The sample as a whole holds a higher share of actives than the screen did. A number with no mark means an inactive call.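 The calls were made as follows: active = inhibition above the campaign's mean inhibition across all tested compounds plus 3 SD (cut at about 9.5% in these data); inactive = the rest.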

Serine/threonine-protein phosphatase 5 (Homo sapiens), sequence (P53041 whole entry, looked up): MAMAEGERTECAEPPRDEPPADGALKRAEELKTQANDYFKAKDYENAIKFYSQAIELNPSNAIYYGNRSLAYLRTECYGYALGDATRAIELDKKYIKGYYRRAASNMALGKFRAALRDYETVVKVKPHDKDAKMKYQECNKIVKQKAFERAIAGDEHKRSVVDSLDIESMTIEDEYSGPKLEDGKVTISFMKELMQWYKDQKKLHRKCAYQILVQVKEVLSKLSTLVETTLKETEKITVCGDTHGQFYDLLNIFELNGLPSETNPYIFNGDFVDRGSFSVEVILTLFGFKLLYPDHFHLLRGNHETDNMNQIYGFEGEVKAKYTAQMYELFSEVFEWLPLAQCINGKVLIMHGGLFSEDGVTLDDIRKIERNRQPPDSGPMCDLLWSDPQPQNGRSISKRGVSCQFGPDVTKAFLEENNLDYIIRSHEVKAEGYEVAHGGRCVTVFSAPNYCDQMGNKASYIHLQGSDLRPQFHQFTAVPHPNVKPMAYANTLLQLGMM

The assay concerns the target Serine/threonine-protein phosphatase 5 (Homo sapiens) (UniProt P53041). The assay can be described thus: PP5 phosphatase inhibitors, primary screen, biochemical, fluorescence (AID 1987).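 Also: 0% = DMSO only and 100% = 100 µM cantharidin control.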 The conditions noted are these: purified PP5c, OMFP substrate fluorescence; at 6.7 µM; active compounds read high.
For the compound `O=C(O)c1ccccc1NC(=O)C1C2CCC(O2)C1C(=O)O` (stereo not given), the inhibition was 41.3% (active).
As to `Cc1cc(C)cc(NC(=S)NC2CC3CCCC(C2)N3Cc2cccs2)c1` (stereo not given), the inhibition was 4.69%.
Turning to `C[N+]12CN3CN(CN(C3)C1)C2`, the inhibition is -1.24%.
The result for `CC(c1ccccc1)(c1ccccc1)c1ccncc1` reads -0.19%.
The result for `CCOP(=O)(OCC)C(NC(=O)NC)C(N)=O` (stereo not given) reads -0.58%.
